Shiga toxin inh = blocks Shiga toxin action in Vero cells | Vero cells, Shiga toxin protein synthesis inhibition reporter | inhibition, % at 38.7 µM | 290,000 compounds, 9.2% hits; in the data active means inhibition mostly above about 28%, no sharp cut-off; inactive means mostly below about 43%; further: 0% is about no effect
TbPYK inhibitor = inhibitors of Trypanosoma brucei pyruvate kinase; Potency, µM (highest dose often 76.8 µM), for inactives: at the top dose activity, negative = inhibition, actives largely listed as inhibitors; 410,000 compounds, 0.12% hits; Q57TT1; TbPYK enzyme, Kinase-Glo Plus ATP luminescence, 45 min; further: potency means the concentration at half of the fitted maximal effect; on the % scale 0 is the no-effect control and ±100 the full control effect; nearly all actives have a fitted effect of over 50% in size
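Glycolytic pyruvate kinase of T. brucei was incubated with substrate, test compound and 130 uM ADP for 45 minutes at room temperature. Luminescent Kinase-Glo Plus signal was measured after 10 minutes.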
Sm TGR block = inhibitors of Schistosoma mansoni thioredoxin glutathione reductase; Q962Y6; purified TGR, DTNB reduction, TNB absorbance 405 nm; AID 485364; Potency, µM (series often up to 114 µM), inactives show top-dose activity change, negative = inhibition, actives largely listed as inhibitors; 360,000 compounds, 3% hits; further: potency means the concentration at half of the fitted maximal effect; on the % scale 0 is the no-effect control and ±100 the full control effect; nearly all actives have a fitted effect of over 60% in size
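TGR 20 nM + NADPH 100 uM (dispensed conc.), cpd preinc 15 min RT; start with NADPH (500 uM addition) then DTNB (15 mM addition). Kinetic TNB absorbance, 405 nm filter. Four-parameter Hill fit across titration.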
LmPK inhibitor = inhibitors of Leishmania mexicana pyruvate kinase; purified LmPK, Kinase-Glo ATP luminescence, 1 h; Q27686; 290,000 compounds, 0.37% hits; Potency, µM (series often up to 57.5 µM), for the others: at the top dose activity change, negative = inhibition, most hits filed as inhibitors; further: potency means the concentration at half of the fitted maximal effect; on the % scale 0 is the no-effect control and ±100 the full control effect
Target sequence (Q27686 whole entry, looked up): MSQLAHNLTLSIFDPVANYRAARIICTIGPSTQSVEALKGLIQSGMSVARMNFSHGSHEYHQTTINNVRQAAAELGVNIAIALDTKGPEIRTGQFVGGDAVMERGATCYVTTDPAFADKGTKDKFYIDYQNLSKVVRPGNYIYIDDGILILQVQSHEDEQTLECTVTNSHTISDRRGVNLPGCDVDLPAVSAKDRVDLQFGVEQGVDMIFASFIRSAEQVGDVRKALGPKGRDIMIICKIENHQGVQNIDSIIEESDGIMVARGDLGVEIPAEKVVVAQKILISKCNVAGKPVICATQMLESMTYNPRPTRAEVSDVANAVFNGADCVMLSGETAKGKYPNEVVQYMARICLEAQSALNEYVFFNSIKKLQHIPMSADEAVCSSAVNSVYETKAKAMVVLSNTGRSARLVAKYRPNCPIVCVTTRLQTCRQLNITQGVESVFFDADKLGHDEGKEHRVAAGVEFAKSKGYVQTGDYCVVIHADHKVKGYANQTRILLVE
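Screened at intermediate enzyme activity to detect both inhibitors and activators: LmPK at 0.1 nM, with a 0.5 nM enzyme column as activation reference. PEP 0.5 mM, ADP 0.1 mM; ATP detected by luminescence after 1 h.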
Giardia FBPA inh = blocks Giardia fructose-bisphosphate aldolase activity | A8B2U2 | purified Giardia FBPA | Potency, µM (titrated, usually from 59.6 µM), for inactives: at the top dose activity, negative = inhibition, actives largely listed as inhibitors | 290,000 compounds, 0.71% hits; further: potency means the concentration at half of the fitted maximal effect; on the % scale 0 is the no-effect control and ±100 the full control effect; nearly all actives have a fitted effect of over 55% in size
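Giardia FBPA (40 nM reagent) was preincubated 10 min at RT with compound (up to 57.5 uM final), then substrate plus GAPDH/TPI/NAD/arsenate coupling system with diaphorase/resazurin was added; resorufin fluorescence (525/598 nm) was read after 20 min.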
CHX counter = counter-screen for Shiga toxin inhibitors: cycloheximide protein synthesis inhibition; cell reporter, cycloheximide protein synthesis inhibition counterscreen; max response, %; 300,000 compounds, 12% hits; AID 2314; in the data active means max response mostly above about 13%, no sharp cut-off; inactive means mostly below about 14%; further: read at 38.3 µM for the half of the compounds with a filed dose; 0% is about no effect
An asterisk follows results filed as active; i = inactive; ? = inconclusive; . = not tested or not shown; + = active, no number; [ ] = dose if it differs, or a comment. Shown is part of a subset that was picked to be rich in hits. Unless noted, the call rests on the fitted dose curve; in most records, active means well fitted curve in the direction sought with a large enough effect; inconclusive means small, poorly fitted or top-dose-only effect, or another doubt; inactive means no such curve, though single readings can be large; an effect the other way counts as inactive or inconclusive.

SMILES | Shiga toxin inh | TbPYK inhibitor | Sm TGR block | LmPK inhibitor | Giardia FBPA inh | CHX counter
CCCOc1ncnc2c1[nH]c1ccc(OC)cc12 | 68* | -8% | 16% | -13% | 2% | 49*
Cc1ccccc1OCC1Cn2c(nc3c2c(=O)n(C)c(=O)n3C)O1 (stereo not given) | -7 | 2% | -10% | 2% | 8% | -3
CC(=O)NC(C)(c1ccccc1)c1nc(-c2cccc(C(F)(F)F)c2)cs1 (stereo not given) | . | -1% | . | . | . | .
O=C(OCC(=O)c1c[nH]c2ccccc12)c1ccco1 | 88* | -10% | -14% | 1% | 2% | 68*
CC(C)NC(=O)CCN1C(=O)c2ccccc2Sc2ncccc21 | -4 | -3% | 15% | -3% | 1% | -3
CC1=NN(C(N)=S)C(=O)C1N=Nc1cccc(Cl)c1C (stereo not given) | 37* | -2% | -20% | 2% | ? | 26*
O=C(Nc1ccc(OC(F)(F)F)cc1)Nc1cccnc1 | 70* | 2% | 0% | -21% | 1% | 32*
c1ccc(Cc2cc(-c3ccccc3)on2)cc1 | 90* | 5% | -21% | 0% | 2% | 36*
Cc1ccc(-n2nc(C(=O)Nc3ccc(Br)cc3C)c(=O)n(C)c2=O)cc1 | . | -4% | -1% | . | . | .
Cc1ccccc1C(=O)Nc1ccc(C(=O)N/N=C/c2ccccn2)cc1 | -8 | 2% | 6% | -9% | 5% | -1
O=c1oc(-c2cccnc2)nc2ccccc12 | -1 | -8% | 9% | -2% | 9% | -2
Cc1ccsc1/C=N\NC(=O)CC(=O)NCc1ccccc1 | -16 | -6% | 11% | 0% | 20µM* | -2
CCC1(c2ccccc2)NC(=O)N(CC(=O)NNC(=O)c2ccc(F)cc2)C1=O (stereo not given) | . | -7% | -5% | . | . | .
CCOc1ccccc1NC(=O)Cc1csc(COc2cccc(C)c2)n1 | . | -2% | -14% | . | . | .
Cc1cccc(OCc2cc(=O)n3c(-c4ccccc4)csc3n2)c1C | . | 4% | 1% | . | . | .
CCOc1ccc2nc(NC(=O)C3CCCO3)sc2c1 (stereo not given) | 24 | -3% | 14% | 2% | -2% | 1
COc1ccc(C(=O)Nc2nnc(-c3ccco3)s2)cc1 | 72* | -5% | -10% | ? | 1% | 37*
Cc1ccc(-c2ccc(=O)n(Cc3c(F)cccc3Cl)n2)cc1 | 10 | 5% | 2% | 6% | -3% | 20*
O=C(NCc1ccco1)c1cc2cc(Br)ccc2o1 | 87* | -28% | -12% | -1% | . | 35*
O=C(CCN1CCN(c2ccccc2)CC1)N/N=C/c1ccc([N+](=O)[O-])o1 | -2 | -1% | 32µM* | 4% | -18% | 2
Cc1ccc(/C=C/c2onc(C)c2S(=O)(=O)N2CCC(C(=O)NCC(C)c3ccccc3)CC2)cc1 (stereo not given) | . | 2% | 10% | . | . | .
CCc1cccc(Nc2cnn(C34C[C@@H]5C[C@@H](CC(CC(=O)O)(C5)C3)C4)c(=O)c2Cl)c1 | -12 | -1% | 10% | -1% | -2% | -4
O=C(Nc1ccc2[nH]ncc2c1)c1ccccc1Cl | 22 | -1% | 6% | -1% | -8% | 16*
COCCNc1ncnc2c1ncn2[C@H]1CN(Cc2ccccc2)C[C@@H](CO)O1 | . | -8% | . | . | . | .
CCOC(=O)c1cc2c(=O)n3ccccc3nc2n(Cc2ccco2)c1=NC(=O)c1cccc(Br)c1 | . | -8% | 2.2µM* | . | . | .
SMILES | Shiga toxin inh | TbPYK inhibitor | Sm TGR block | LmPK inhibitor | Giardia FBPA inh | CHX counter
Cc1ccc2cc3c(N)[nH]nc3nc2c1 | 14 | -12% | 2% | 0% | 4% | 21*
CCOc1ccccc1C(=O)Nc1ccc2nc(N(CC)CC)cc(C)c2c1 | . | 3% | 3% | . | . | .
CC(=O)NC(Cc1ccccc1)c1ccc2c(c1)OCCCO2 (stereo not given) | + | -6% | 3% | 0% | -1% | 11
Cc1ccc(N2CC(C(=O)NCCC(C)C)CC2=O)cc1 (stereo not given) | -9 | -10% | -5% | 0% | 2% | -4
Cc1ccc(N2C(=O)CC(N(O)C3CC(=O)N(c4ccc(C)cc4)C3=O)C2=O)cc1 (stereo not given) | 36 | -5% | 1% | 6% | -1% | 0
O=C(Nc1cccc(C(F)(F)F)c1)N1CCC(CN2CCCCCC2)CC1 | . | 4% | -26% | . | . | .
O=C(Oc1ccccc1)c1ccc2nsnc2c1 | 75* | 3% | 0% | -15% | -5% | 53*
O=C1NC[C@@H](CCCCN2C[C@H](Cc3ccc(O)cc3)N(CC3CCCCC3)C(=O)C2=O)N(CC2CCCCC2)C1=O | . | -4% | . | . | . | .
O=C(c1cc(COc2ccc(F)cc2Cl)on1)N1CCCCC1c1cccnc1 (stereo not given) | 38* | -5% | -21% | 2% | 8% | 25*
O=C(c1ccc2c(c1)N(Cc1ccc(Cl)cc1)C(=O)c1ccccc1S2(=O)=O)N1CCCC1 | . | -8% | -8% | . | . | .
CCCCn1nnc(N(C(=O)c2cccs2)C(=O)c2cccs2)n1 | 86* | -10% | 4.5µM* | -5% | 1% | 37*
CC(=NCc1ccco1)c1c(O)n(Cc2ccccc2)c(=O)[nH]c1=O | -4 | -2% | 35µM* | 4% | 3% | -2
O=C(Nc1ccccc1N1CCOCC1)c1cc2ccccc2o1 | 28 | 4% | 1% | 1% | 10% | 12
Cc1ccc(C2CC(=O)Oc3cc4c(cc32)OCO4)cc1 (stereo not given) | i | . | . | . | 50µM* | 16
S=C(NCCCc1ccccc1)NCc1ccccc1 | 25* | 2% | 4% | -2% | . | 26*
CC(=O)c1ccc(NC(=O)CSc2ccc(-c3sc(C)nc3C)nn2)cc1 | 18 | -12% | -10% | -3% | . | 13*
COc1ccc(CC(=O)Nc2ccc(N3CCCC3)c(C)c2)cc1 | 26 | 0% | 50µM* | 2% | -14% | 12
N=c1oc2cc(O)ccc2cc1C(=O)Nc1ccccn1 | 52* | . | -10% | -8% | -14% | 14*
CCc1ccc(N2C(=O)NC(=O)/C(=C\c3cc(C)n(-c4cc(C(=O)O)cc(C(=O)O)c4)c3C)C2=O)cc1 | -5 | -16% | 8.9µM* | -8% | -15% | -5
O=C(Nc1ccc(N2CCOCC2)c(Cl)c1)c1ccc(F)cc1 | 18* | -5% | 1% | -4% | -3% | 31*
O=C(CCSCc1ccc(Cl)cc1)N1CCN(c2ccccc2F)CC1 | . | -2% | 1% | . | . | .
COC(=O)CN1C(=O)N/C(=C/c2ccc(C)o2)C1=O | 4 | -9% | 28µM* | 14% | ? | -2
Cc1oc2ccc(O)c(CN3CCCCCC3)c2c1C(=O)Nc1cccc(C(F)(F)F)c1 | . | 0% | -1% | . | . | .
Cc1ccc(S(=O)(=O)Nc2ccc3nc(-c4cccn4C)[nH]c3c2)cc1 | 37* | 0% | 0% | 2% | -2% | 24*
Cc1nn(-c2ccccc2)c(Cl)c1/C=N/Nc1nc2ccccc2n1C | 79* | -27% | -29% | -3% | -17% | 54*
CCOc1ccc(CN(C(=O)c2cc(=O)c3cc(C)cc(C)c3o2)C2CCS(=O)(=O)C2)cc1 (stereo not given) | -10 | 5% | 1% | 7% | . | -5
C/C(=N\NC(=O)c1ccc(NS(=O)(=O)c2cccs2)cc1)c1ccncc1 | 12 | 1% | -1% | 1% | 6% | 2
Cc1sc[n+](CC(=O)c2ccc(Br)cc2)c1C | -1 | -2% | 4% | 6% | 3% | 7
CC(NC(=O)c1ccc(Cl)s1)C1CCCO1 (stereo not given) | -15 | -10% | -5% | 1% | 2% | -4

Screening data: PubChem, National Center for Advancing Translational Sciences (NCATS)
